# According to PubChem BioAssay (NCATS):
# Calls of active or inactive are those of the source.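 The calls were made as follows: active = calcium activation more than 3 SD above the typical response in the agonist read; inactive = the rest.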
# Target: Thyrotropin-releasing hormone receptor (Homo sapiens) (UniProt P34981)
# Test: qHTS for Small Molecule Agonists and Allosteric Enhancers of Human TRH Receptor: Validation Screen for Agonists (AID 493127);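 also: intracellular calcium rise by fluo-8 fluorescence before TRH EC20 addition; 0% is about no effect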
# Conditions: TRH receptor agonist cell assay; at 2 µM; stronger effect = higher value
# In short: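 Gq-coupled calcium mobilization in TRHR cells after compound addition, monitored kinetically with fluo-8 dye on an FDSS reader.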
# Thyrotropin-releasing hormone receptor (Homo sapiens), sequence (P34981 whole entry, looked up): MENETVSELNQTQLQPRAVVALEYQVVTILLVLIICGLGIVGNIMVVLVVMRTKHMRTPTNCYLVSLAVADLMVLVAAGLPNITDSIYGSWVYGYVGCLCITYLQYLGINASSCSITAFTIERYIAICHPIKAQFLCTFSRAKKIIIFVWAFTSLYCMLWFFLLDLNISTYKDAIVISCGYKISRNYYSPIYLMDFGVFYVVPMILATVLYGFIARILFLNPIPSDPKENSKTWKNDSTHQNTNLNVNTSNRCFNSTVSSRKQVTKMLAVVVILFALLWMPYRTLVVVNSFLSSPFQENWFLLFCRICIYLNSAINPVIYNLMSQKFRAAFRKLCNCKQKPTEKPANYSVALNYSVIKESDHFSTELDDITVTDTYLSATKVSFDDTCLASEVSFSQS
row,SMILES,activation
1,N[C@@H](CCCC(=O)O)C(=O)O,0.75% (inactive)
2,CSC(N)=NCCC[C@H](N)C(=O)O,0.75% (inactive)
3,NCCCCN=C(N)N,0.812% (inactive)
4,C#CCn1c(=O)c2c(ncn2C)n(C)c1=O,0.938% (inactive)
5,O=C(O)Cc1c[nH]c2ccc(O)cc12,-0.188% (inactive)
6,COc1cc(N)c(Cl)cc1C(=O)OCCN1CCCCC1,-2.44% (inactive)
7,c1ccc(C2CN3CCSC3=N2)cc1 (stereo not drawn),-0.188% (inactive)
8,NCCS(=O)O,1.19% (inactive)
9,Oc1ccc(Cn2cc[nH]c2=S)cc1,1.06% (inactive)
10,COc1ccc(-c2ccc(N)[n+](CCCC(=O)O)n2)cc1,1% (inactive)
11,CC(C)Cn1c(=O)n(C)c(=O)c2[nH]cnc21,0.875% (inactive)
12,Cn1cc(C(F)(F)F)nc1-c1ccc(OCC(O)CNCCOc2ccc(O)c(C(N)=O)c2)cc1 (stereo not drawn),1.5% (inactive)
13,Cn1c(=O)c2c(nc(/C=C/c3cccc(Cl)c3)n2C)n(C)c1=O,-2.88% (inactive)
14,Cn1cc(C(=O)OCC2CCN(CCNS(C)(=O)=O)CC2)c2ccccc21,0.688% (inactive)
15,NC/C=C\C(=O)O,0.75% (inactive)
16,Nc1ccc(-c2nc3ccc(-c4nc5ccc(N)cc5[nH]4)cc3[nH]2)cc1,1% (inactive)
17,NC(=O)c1cc[n+](CC2=C(C(=O)O)N3C(=O)[C@@H](NC(=O)[C@@H](c4ccccc4)S(=O)(=O)[O-])[C@H]3SC2)cc1,13.1% (inactive)
18,N[C@@H](Cc1c[nH]c2ccccc12)C(=O)O,-0.125% (inactive)
